According to PMC7862700, “An all-to-all approach to the identification of sequence-specific readers for epigenetic DNA modifications on cytosine”:

Assays:
Assay in all cases: DAPPL (digital affinity profiling via proximity ligation, sequencing); 10 mM Tris-HCl pH 7.5, 50 mM NaCl, 1 mM DTT, 4% glycerol, room temperature, 30 min; GST-TFs on glutathione beads, 16-mer random dsDNA library, 0.1% formaldehyde crosslink after washing; high values mean tight binding
Settings in all cases: protein: recombinant; tags: N-terminal GST; dsDNA, one strand shown
FLI1 = target: T1, FLI1 (Homo sapiens, UniProt Q01543 1-452)
T1 sequence: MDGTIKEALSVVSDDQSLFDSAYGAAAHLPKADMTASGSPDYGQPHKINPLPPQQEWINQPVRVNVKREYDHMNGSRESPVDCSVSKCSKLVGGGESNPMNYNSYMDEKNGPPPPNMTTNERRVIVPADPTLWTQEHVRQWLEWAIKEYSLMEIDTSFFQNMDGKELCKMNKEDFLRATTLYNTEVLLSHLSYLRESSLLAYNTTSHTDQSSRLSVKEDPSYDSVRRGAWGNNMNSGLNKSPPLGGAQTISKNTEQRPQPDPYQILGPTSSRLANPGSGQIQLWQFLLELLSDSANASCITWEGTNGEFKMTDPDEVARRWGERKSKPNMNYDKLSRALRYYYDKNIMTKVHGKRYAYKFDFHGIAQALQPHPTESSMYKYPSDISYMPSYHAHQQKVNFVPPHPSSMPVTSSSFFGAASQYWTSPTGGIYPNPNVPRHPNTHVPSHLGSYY
Method in brief: (§1)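 After expression in yeast as GST fusions, human transcription factors were bound to glutathione beads, DNA-barcoded and mixed with a tag-only sample. The pools were incubated with 200 nmole of a 16-mer random double-stranded DNA library in Tris/NaCl/DTT/glycerol buffer (30 min, room temperature), washed and crosslinked with 0.1% formaldehyde. Proximity ligation with BsaI/T4 ligase ran for 1 h at 37 °C, before PCR amplification and sequencing on an Illumina NextSeq500. Binding signal is a hexamer's read frequency for a factor divided by its frequency for the tag-only sample.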

ELK1 = target: T2, ELK1 (Homo sapiens, UniProt P19419 1-428)
T2 sequence: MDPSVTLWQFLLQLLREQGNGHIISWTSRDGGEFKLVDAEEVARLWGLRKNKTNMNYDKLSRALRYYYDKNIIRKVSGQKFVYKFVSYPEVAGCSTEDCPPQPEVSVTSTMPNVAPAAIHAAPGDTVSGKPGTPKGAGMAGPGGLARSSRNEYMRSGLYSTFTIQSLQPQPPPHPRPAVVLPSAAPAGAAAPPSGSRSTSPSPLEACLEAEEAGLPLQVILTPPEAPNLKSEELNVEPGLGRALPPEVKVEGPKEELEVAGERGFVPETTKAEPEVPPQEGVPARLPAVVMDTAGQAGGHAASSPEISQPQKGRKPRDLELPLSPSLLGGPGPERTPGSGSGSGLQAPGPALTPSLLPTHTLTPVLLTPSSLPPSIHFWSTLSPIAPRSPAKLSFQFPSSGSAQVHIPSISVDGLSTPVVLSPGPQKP
Method in brief: as §1

GABPA = target: T3, GABPA (Homo sapiens, UniProt Q06546 1-454)
T3 sequence: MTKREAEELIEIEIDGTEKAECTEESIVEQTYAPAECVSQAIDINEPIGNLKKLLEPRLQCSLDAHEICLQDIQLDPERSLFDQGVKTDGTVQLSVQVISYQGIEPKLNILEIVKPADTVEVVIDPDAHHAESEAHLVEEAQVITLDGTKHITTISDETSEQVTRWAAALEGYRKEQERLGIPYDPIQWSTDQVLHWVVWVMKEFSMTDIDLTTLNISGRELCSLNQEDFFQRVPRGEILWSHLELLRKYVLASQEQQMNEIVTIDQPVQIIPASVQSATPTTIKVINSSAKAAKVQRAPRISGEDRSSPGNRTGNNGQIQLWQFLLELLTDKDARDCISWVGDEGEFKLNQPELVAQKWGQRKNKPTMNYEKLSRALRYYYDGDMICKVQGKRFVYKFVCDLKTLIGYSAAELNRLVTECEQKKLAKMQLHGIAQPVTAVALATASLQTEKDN
Method in brief: as §1

ERG = target: T4, ERG (Homo sapiens, UniProt P11308 1-479)
T4 sequence: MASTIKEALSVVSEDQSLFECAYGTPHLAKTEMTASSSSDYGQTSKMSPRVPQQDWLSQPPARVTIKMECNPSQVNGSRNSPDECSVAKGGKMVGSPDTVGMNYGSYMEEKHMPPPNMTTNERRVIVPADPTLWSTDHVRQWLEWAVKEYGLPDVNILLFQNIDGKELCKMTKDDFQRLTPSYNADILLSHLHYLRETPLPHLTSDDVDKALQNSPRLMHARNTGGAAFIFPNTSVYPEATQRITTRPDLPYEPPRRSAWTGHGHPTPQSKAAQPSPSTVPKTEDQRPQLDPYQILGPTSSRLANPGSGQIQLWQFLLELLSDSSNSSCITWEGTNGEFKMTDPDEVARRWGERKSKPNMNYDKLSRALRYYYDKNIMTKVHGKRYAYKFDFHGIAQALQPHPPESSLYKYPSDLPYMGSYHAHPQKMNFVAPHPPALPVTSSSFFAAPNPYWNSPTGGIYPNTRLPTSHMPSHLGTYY
Method in brief: as §1

ELF1 = ELF1 (Homo sapiens, UniProt P32519 1-619)
Method in brief: as §1

EHF = target: T5, EHF (Homo sapiens, UniProt Q9NZC4 1-300)
T5 sequence: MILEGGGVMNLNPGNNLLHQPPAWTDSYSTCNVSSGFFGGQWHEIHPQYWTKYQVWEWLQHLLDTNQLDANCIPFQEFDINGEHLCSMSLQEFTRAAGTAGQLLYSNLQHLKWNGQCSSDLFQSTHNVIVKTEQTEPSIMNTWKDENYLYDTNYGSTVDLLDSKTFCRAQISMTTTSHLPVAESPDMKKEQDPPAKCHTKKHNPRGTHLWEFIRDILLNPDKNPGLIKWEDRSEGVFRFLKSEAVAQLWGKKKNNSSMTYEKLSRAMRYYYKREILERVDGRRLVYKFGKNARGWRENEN
Method in brief: as §1

SPI1 = SPI1 (Homo sapiens, UniProt P17947 1-270)
Method in brief: as §1

SPIB = SPIB (Homo sapiens, UniProt Q01892 1-262)
Method in brief: as §1

ELK3 = target: T6, ELK3 (Homo sapiens, UniProt P41970 1-407)
T6 sequence: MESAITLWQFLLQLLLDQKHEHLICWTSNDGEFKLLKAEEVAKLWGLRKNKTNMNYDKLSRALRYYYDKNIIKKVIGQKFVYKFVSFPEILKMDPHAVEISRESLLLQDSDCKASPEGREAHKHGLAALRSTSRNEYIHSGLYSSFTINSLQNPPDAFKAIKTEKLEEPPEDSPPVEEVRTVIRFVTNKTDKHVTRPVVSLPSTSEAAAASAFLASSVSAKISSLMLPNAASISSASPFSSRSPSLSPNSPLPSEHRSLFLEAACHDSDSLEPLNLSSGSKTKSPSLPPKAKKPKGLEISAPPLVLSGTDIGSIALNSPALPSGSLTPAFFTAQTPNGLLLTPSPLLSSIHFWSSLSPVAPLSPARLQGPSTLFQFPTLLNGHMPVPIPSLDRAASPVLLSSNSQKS
Method in brief: as §1

Sequence of SPIB (Q01892 whole entry): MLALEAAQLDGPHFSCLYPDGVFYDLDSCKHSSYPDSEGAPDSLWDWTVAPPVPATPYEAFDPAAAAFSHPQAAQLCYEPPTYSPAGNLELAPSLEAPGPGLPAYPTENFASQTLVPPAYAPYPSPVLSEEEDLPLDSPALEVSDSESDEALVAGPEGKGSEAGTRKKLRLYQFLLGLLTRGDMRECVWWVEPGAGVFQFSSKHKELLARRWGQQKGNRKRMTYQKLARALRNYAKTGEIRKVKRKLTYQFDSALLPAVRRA
Sequence of ELF1 (P32519 whole entry): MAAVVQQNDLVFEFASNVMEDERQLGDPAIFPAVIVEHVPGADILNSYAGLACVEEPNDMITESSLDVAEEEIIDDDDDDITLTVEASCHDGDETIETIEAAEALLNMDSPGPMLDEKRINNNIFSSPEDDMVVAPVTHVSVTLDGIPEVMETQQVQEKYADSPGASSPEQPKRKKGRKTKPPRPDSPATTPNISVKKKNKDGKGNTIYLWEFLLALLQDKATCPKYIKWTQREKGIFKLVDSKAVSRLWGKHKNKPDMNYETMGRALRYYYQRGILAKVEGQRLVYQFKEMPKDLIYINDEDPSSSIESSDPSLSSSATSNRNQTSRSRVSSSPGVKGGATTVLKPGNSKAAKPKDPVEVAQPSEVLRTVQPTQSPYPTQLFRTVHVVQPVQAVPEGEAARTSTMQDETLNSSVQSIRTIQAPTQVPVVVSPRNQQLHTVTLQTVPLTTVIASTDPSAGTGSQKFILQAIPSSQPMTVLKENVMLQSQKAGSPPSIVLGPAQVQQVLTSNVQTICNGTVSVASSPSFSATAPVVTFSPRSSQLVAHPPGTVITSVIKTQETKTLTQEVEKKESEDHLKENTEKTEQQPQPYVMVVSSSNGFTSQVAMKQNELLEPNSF

ACTAAA
binding signal (FLI1): 1.26 fold enrichment (6-mer frequency, TF over GST control)
binding signal (ELK1): 1.22 fold enrichment (6-mer frequency, TF over GST control)
binding signal (GABPA): 1.34 fold enrichment (6-mer frequency, TF over GST control)
binding signal (ERG): 1.3 fold enrichment (6-mer frequency, TF over GST control)
binding signal (ELF1): 1.32 fold enrichment (6-mer frequency, TF over GST control)
binding signal (EHF): 1.21 fold enrichment (6-mer frequency, TF over GST control)
binding signal (SPI1): 1.32 fold enrichment (6-mer frequency, TF over GST control)
binding signal (SPIB): 1.28 fold enrichment (6-mer frequency, TF over GST control)
binding signal (ELK3): 1.34 fold enrichment (6-mer frequency, TF over GST control)
